{"source": "PubChem BioAssay (EPA / NIEHS)", "note": "Activity calls are given as the source filed them. Rule for the calls: active = hit-call score of the fitted dose curve at least 0.9, where 1 is the maximum; inactive = score below 0.9."}
{"read-out": "adenosine kinase (ADK) gene, ADK (gene 132)", "experiment": "LTEA_HepaRG_ADK: Life Technologies and Expression Analysis (LTEA) Assay for adenosine kinase (ADK) gene using HepaRG (AID 2283471)", "conditions": "mRNA level, 48 h; actives raise or lower the signal", "procedure": "LTEA_HepaRG is a cell based, multiplexed-readout assay that uses HepaRG, a human liver cell line, with measurements taken at 48 hours after chemical dosing on a 96-well plate.LTEA_HepaRG_ADK is one of 102 assay component(s) measured in the LTEA HepaRG cell culture assay. It is a marker of Steatosis.Data from the assay component LTEA_HepaRG_ADK was analyzed into 1 endpoint. This assay endpoint, LTEA_HepaRG_ADK, was analyzed with bidirectional fitting relative to DMSO as the negative control and baseline of activity. Using a type of inducible reporter, measures of mRNA induction for gain or loss-of-signal activity can be used to understand regulation of transcription factor activity. To generalize the intended target to other relatable targets, this assay endpoint is annotated to the kinase intended target family, where the subfamily is steatosis.\nA total of 1060 chemcials from the ToxCast library were tested in eight-point concentration-response experiments. Cell culture and cytotoxicity assays were conducted at Thermo Fisher Scientific's Custom Services facility (Madison, WI). A single lot of human HepaRG cells (Thermo Fisher Scientific, Frederick, MD) was used for the cell culture experiments. 96-well format collagen type I coated plates of human HepaRG cells were prepared using established methods. Briefly, cryopreserved HepaRG cells were thawed, plated at a density of approximately 100,000 cells/well in HepaRG Thaw, Plate, and General Purpose media (HPRG770, Thermo Fisher Scientific), and incubated for 48 hours. 0.5% DMSO was selected as vehicle control to balance the requisite need of DMSO in HepaRG cultures to maintain differentiation (for example, baseline metabolism, proportions of hepatocytes vs. cholangiocytes), while enabling further hepatic receptor pathway activation (for example, PXR and CAR) in response to chemical exposure. 48 hours after plating, the culture medium was replaced with HepaRG Serum-Free Incudtion Media. Cells were exposed to each test chemical in duplicate and maintained in CO2 incubators for another 48 hours. Chemical plates were thawed to room temperature and 200x concentrations of treatment groups were prepared. 8-point conentration-reponse curves were made with the highest exposure at 100 uM, followed by half-log dilutions, all in 0.5% DMSO. Each test plate contained variouse controls, induction positive controls (1mM phenobarbital), cytotoxicity positive controls ([…] aflatoxin B1), vehicle controls (0.5% DMSO), and total lysis controls (0.5% DMSO). Cell morphology images were taken using an Essen IncuCyte FLR automated microscope, with six 96-well plates imaged in about 24 minutes. Images were captured and exported and JPEG files. Spent culture media was transfered to black-well plates for the LDH assay, and remaining media was sorted at -80 C for later use. Cells were treated with RLT buffer and frozen until shipped for gene expression analysis. Total RNA was isolated from the cell suspension in 75 uL of Buffer RLT (Qiagen, Germantown, MD 20874) by Quintiles/Expression Analysis (Durham, NC) using a custom isolation procedure. Total RNA from each plate well was transferred to a preamplification plate. Fluidigm's 96.96 Dynamic ArrayTM (Fluidigm, Amsterdam, the Netherlands) technology was used for gene expression analyses by quantitative reverse transcription polymerase chain reaction (qRT-PCR, performed by Quintiles/Expression Analysis, Durham, NC)89. Standard TaqManTM Assays (Applied Biosystems/ThermoFisher Scientific, Foster City, CA) were used to assess the expression of 93 genes selected based on their selectivity and sensitivity to important hepatic receptors known to be modulated by environmental chemicals; importance in human hepatocyte functionality; and hepatotoxicity. […]"}
{"smiles": "CCN(CC)c1ccccc1", "outcome": "inactive"}
{"smiles": "CC(C)(C)c1ccc(O)cc1", "outcome": "inactive"}
{"smiles": "CSC(C)(C)C=NO", "outcome": "inactive"}
{"smiles": "Cc1ccc(O)cc1C", "outcome": "inactive"}
{"smiles": "c1ccc(OP(Oc2ccccc2)Oc2ccccc2)cc1", "outcome": "inactive"}
{"smiles": "Cc1ccc(N)cc1N", "outcome": "inactive"}
{"smiles": "CC(Cc1ccc(OCC(=O)O)cc1)NCC(O)c1csc(C(F)(F)F)n1", "note": "(stereo not given)", "outcome": "inactive"}
{"smiles": "CC(Cl)(Cl)C(=O)O", "outcome": "inactive"}
{"smiles": "CCOc1ccc(C(C)(C)COCc2cccc(Oc3ccccc3)c2)cc1", "outcome": "inactive"}
{"smiles": "CC(C)(C)OOC(C)(C)C", "outcome": "inactive"}
{"smiles": "CCCCCCCc1ccc(O)cc1", "outcome": "inactive"}
{"smiles": "O=[N+]([O-])c1ccc(Cl)c(Cl)c1", "outcome": "inactive"}
{"smiles": "OCC1CO1", "note": "(stereo not given)", "outcome": "inactive"}
{"smiles": "Cc1ccc([N+](=O)[O-])cc1C", "outcome": "inactive"}
{"smiles": "COCCOCCO", "outcome": "inactive"}
{"smiles": "CCCCN(CCCC)SN(C)C(=O)Oc1cccc2c1OC(C)(C)C2", "outcome": "inactive"}
{"smiles": "O=C(O)C(Cl)Cl", "outcome": "inactive"}
{"smiles": "CCC1(c2ccccc2)C(=O)N=C(O)NC1=O", "note": "(stereo not given)", "outcome": "inactive"}
{"smiles": "CCC(C)(C)c1ccc(O)cc1", "outcome": "inactive"}
{"smiles": "ClC1=C(Cl)C2(Cl)C3C(Cl)C(Cl)CC3C1(Cl)C2(Cl)Cl", "note": "(stereo not given)", "outcome": "inactive"}
{"smiles": "CCNc1nc(Cl)nc(NC(C)(C)C)n1", "outcome": "inactive"}
{"smiles": "CCCCN(CCCC)N=O", "outcome": "inactive"}
{"smiles": "CCOP(=S)(OCC)SCSCC", "outcome": "inactive"}
{"smiles": "O=[N+]([O-])c1ccccc1", "outcome": "inactive"}
{"smiles": "CCCCc1ccccc1", "outcome": "inactive"}
{"smiles": "Nc1cc2c3c(c1)C(c1ccccc1)=N[C@@H](NC(=O)c1cccnc1)C(=O)N3CC2", "outcome": "inactive"}
{"smiles": "Nc1ccc(Cl)cc1", "outcome": "inactive"}
{"smiles": "c1ccc2c(c1)Nc1ccccc1S2", "outcome": "inactive"}
{"smiles": "CN(C)C(=O)Cl", "outcome": "inactive"}
{"smiles": "CCCN(CCC)c1c([N+](=O)[O-])cc(C(C)C)cc1[N+](=O)[O-]", "outcome": "inactive"}
{"smiles": "O=P(Oc1ccccc1)(Oc1ccccc1)Oc1ccccc1", "outcome": "inactive"}
{"smiles": "ClC(Cl)(Cl)c1ccccc1", "outcome": "inactive"}
{"smiles": "ClC(Cl)c1ccccc1", "outcome": "inactive"}
{"smiles": "O=C(O)C1C(C(=O)O)C2(Cl)C(Cl)=C(Cl)C1(Cl)C2(Cl)Cl", "note": "(stereo not given)", "outcome": "inactive"}
{"smiles": "CCOP(=S)(Oc1ccc([N+](=O)[O-])cc1)c1ccccc1", "note": "(stereo not given)", "outcome": "inactive"}
{"smiles": "[N-]=[N+]=[N-]", "outcome": "inactive"}
{"smiles": "c1cc2c3c(cccc3c1)CC2", "outcome": "inactive"}
{"smiles": "O=P1(N(CCCl)CCCl)NCCCO1", "note": "(stereo not given)", "outcome": "inactive"}
{"smiles": "Nc1ccc2ccccc2c1", "outcome": "inactive"}
{"smiles": "CCOC(=O)c1ccccc1C(=O)OCC", "outcome": "inactive"}
